Measurements from PubChem BioAssay (NCI).
This is part of a sample that, as a whole, favours compounds with a hit. Of some 79,000 tested, about 15% had one in any assay. Activity calls are given as the source filed them. Cut-off read from the data, not from the text of the source: active = growth inhibition above about 70%; inactive = the rest.

Assays:
[1] = NCI Yeast Anticancer Drug Screen. Data for the wt1 strain (AID 149);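 note: 0% = growth of vehicle-treated wt1 cultures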; conditions: S. cerevisiae wt1 strain (SPY 50644) growth inhibition, active compounds read high
Method in brief: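 Readout: yeast growth inhibition, normalised to vehicle controls, in the wt1 strain exposed to test compounds.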

[2] = NCI Yeast Anticancer Drug Screen. Data for the rad50EPP+ strain (AID 151);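 note: 0% = growth of vehicle-treated control cultures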; conditions: S. cerevisiae rad50 mutant strain, active compounds read high
Method in brief: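 Yeast strain carrying rad50 alteration (rad50EPP+) exposed to compounds; growth inhibition measured relative to vehicle-treated controls.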

[3] = NCI Yeast Anticancer Drug Screen. Data for the mgt1 strain (AID 153); conditions: S. cerevisiae mgt1 mutant growth inhibition, active compounds read high
Method in brief: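 Yeast mgt1 strain (DNA repair/cell-cycle alteration panel) exposed to compounds; growth inhibition measured relative to vehicle-treated controls.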

[4] = NCI Yeast Anticancer Drug Screen. Data for the rad50 strain (AID 155);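 note: 0% = growth of vehicle-only cultures of the same strain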; conditions: S. cerevisiae rad50 strain growth inhibition, active compounds read high
Method in brief: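 Compounds were tested on a yeast strain with an engineered DNA damage repair alteration; the reported value is growth inhibition normalised to vehicle treatment.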

[5] = NCI Yeast Anticancer Drug Screen. Data for the mec2-1 strain (AID 157); conditions: S. cerevisiae mec2-1 strain, active compounds read high
Method in brief: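 mec2-1 yeast strain, carrying an alteration in DNA damage repair or cell cycle control, was exposed to compounds; growth inhibition was measured relative to vehicle-treated controls.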

[6] = NCI Yeast Anticancer Drug Screen. Data for the rad14 strain (AID 159);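 note: 0% = growth of vehicle-treated control cultures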; conditions: S. cerevisiae rad14 strain growth inhibition, active compounds read high
Method in brief: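 Compound-treated yeast with a defined DNA-repair lesion; growth inhibition normalised to vehicle-treated cultures.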

[7] = NCI Yeast Anticancer Drug Screen. Data for the CLN2oe strain (AID 163);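 note: 0% = growth of vehicle-only control cultures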; conditions: S. cerevisiae CLN2oe strain, active compounds read high
Method in brief: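 Yeast cells carrying a defined cell-cycle control alteration were exposed to test compounds. Growth inhibition was scored against vehicle-treated control cultures.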

[8] = NCI Yeast Anticancer Drug Screen. Data for the cln2 rad14 strain (AID 165);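 note: 0% = growth equal to vehicle treated cultures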; conditions: S. cerevisiae cln2 rad14 strain, active compounds read high
Method in brief: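 Yeast carrying cln2 and rad14 alterations (cell cycle control and DNA damage repair) were exposed to compounds. Growth inhibition was measured against vehicle-treated controls.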

[9] = NCI Yeast Anticancer Drug Screen. Data for the bub3 strain (AID 167); conditions: S. cerevisiae bub3 mutant strain, active compounds read high
Method in brief: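 Growth of a checkpoint-deficient yeast mutant is measured after compound exposure. Values represent inhibition relative to vehicle.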

[10] = NCI Yeast Anticancer Drug Screen. Data for the wt2 strain (AID 169);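 note: 0% = growth of vehicle-treated yeast cultures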; conditions: S. cerevisiae wt2 strain growth inhibition, active compounds read high
Method in brief: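 Yeast cells were exposed to test compounds, and growth inhibition was measured relative to vehicle-treated controls.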

[11] = NCI Yeast Anticancer Drug Screen. Data for the mlh1 strain (AID 171);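 note: 0% = growth of vehicle-treated control cultures of the same strain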; conditions: S. cerevisiae mlh1 strain growth inhibition, active compounds read high
Method in brief: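 Yeast carrying a defined genetic alteration in DNA damage repair or cell cycle control were exposed to test compounds. Growth inhibition was measured relative to vehicle-treated controls.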

[12] = NCI Yeast Anticancer Drug Screen. Data for the sgs1 strain (AID 173);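 note: 0% = growth of vehicle-only control cultures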; conditions: S. cerevisiae sgs1 mutant, active compounds read high
Method in brief: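 Yeast mutant strains carrying defined defects in DNA damage repair or cell cycle control were exposed to test compounds. Growth inhibition was scored against vehicle-treated controls.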

[13] = NCI Yeast Anticancer Drug Screen. Data for the mlh1 rad18 strain (AID 175); conditions: S. cerevisiae mlh1 rad18 strain growth inhibition, active compounds read high
Method in brief: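 Growth inhibition of the yeast strain was measured after compound exposure and expressed relative to vehicle-treated controls. The strain carries defined defects in DNA damage repair.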

[14] = NCI Yeast Anticancer Drug Screen. Data for the rad18 strain (AID 177); conditions: S. cerevisiae rad18 mutant growth inhibition, active compounds read high
Method in brief: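 Yeast carrying a defined DNA damage repair alteration were exposed to compounds. Growth inhibition was expressed relative to vehicle-treated controls.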

[15] = at 5.0 µM (retest, dose inferred, filed as 0.5)
[16] = at 50.0 µM (retest, dose inferred, filed as 5.0)

Measured: growth inhibition

N=c1oc2ccccc2cc1-c1nc2ccccc2[nH]1
active: [2]; at 33.0 µM 85% | [2]; at 100.0 µM 91% | [3]; at 100.0 µM 79% | [4]; [16] 85% | [4]; at 100.0 µM 88% | [6]; at 100.0 µM 88% | [10]; at 100.0 µM 80% | [11]; at 100.0 µM 82% | [12]; at 100.0 µM 82% | [13]; [16] 84% | [14]; at 100.0 µM 71%
inactive: [1]; at 1.2 µM 1% | [1]; at 3.7 µM 9% | [1]; at 11.0 µM 15% | [1]; at 33.0 µM 28% | [1]; at 100.0 µM 45% | [2]; at 1.2 µM 30% | [2]; at 3.7 µM 48% | [2]; at 11.0 µM 58% | [3]; at 1.2 µM 13% | [3]; at 3.7 µM 11% | [3]; at 11.0 µM 24% | [3]; at 33.0 µM 43% | [4]; at 1.2 µM 15% | [4]; at 3.7 µM 18% | [4]; [15] 7% | [4]; at 11.0 µM 31% | [4]; at 33.0 µM 64% | [4]; at 50.0 µM 70% | [5]; at 1.2 µM -6% | [5]; at 3.7 µM 10% | [5]; [15] 2% | [5]; at 11.0 µM 11% | [5]; at 33.0 µM 26% | [5]; [16] 66% | [5]; at 50.0 µM 31.8% | [5]; at 100.0 µM 62% | [6]; at 1.2 µM 5% | [6]; at 3.7 µM 11% | [6]; at 11.0 µM 25% | [6]; at 33.0 µM 39% | [7]; at 1.2 µM 6% | [7]; at 3.7 µM -21% | [7]; at 11.0 µM 12% | [7]; at 33.0 µM 25% | [7]; at 100.0 µM 47% | [8]; [15] 5% | [8]; [16] 27% | [8]; at 50.0 µM 28.3% | [9]; at 1.2 µM -13% | [9]; at 3.7 µM -12% | [9]; [15] 23% | [9]; at 11.0 µM -3% | [9]; at 33.0 µM 9% | [9]; [16] 56% | [9]; at 50.0 µM 33.8% | [9]; at 100.0 µM 57% | [10]; at 1.2 µM -31% | [10]; at 3.7 µM -29% | [10]; at 11.0 µM -13% | [10]; at 33.0 µM 47% | [11]; at 1.2 µM 0% | [11]; at 3.7 µM 3% | [11]; at 11.0 µM 17% | [11]; at 33.0 µM 42% | [12]; at 1.2 µM 15% | [12]; at 3.7 µM 28% | [12]; at 11.0 µM 41% | [12]; at 33.0 µM 59% | [13]; [15] 6% | [13]; at 50.0 µM 16.6% | [14]; at 1.2 µM 2% | [14]; at 3.7 µM 5% | [14]; at 11.0 µM 14% | [14]; at 33.0 µM 27%
